This is a sample that favours compounds with a hit; in the whole collection about 6.8% have one here.
Pf Dd2 inh: P. falciparum Dd2 growth inhibition | 2.3% of 94,000 active | activity change, % at 10 µM | SYBR Green, 72 h; hits give low values; in the data active = activity change below about -80%; inconclusive = no clear call, values can overlap the other calls
T cruzi growth-1: blocks T. cruzi growth in NIH3T3 culture; T. cruzi beta-gal in NIH3T3, GalScreen luminescence, 90 h; inhibition, % at 8.34 µM; 5.9% of 77,000 active; AID 624255;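 active = mean inhibition above about 93%, with at least 55% of replicates each passing it, limit read from the data, passing the limit was not always enough; inconclusive = only one of those two conditions holds; inactive = neither condition holds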
C diff growth: blocks growth of Clostridium difficile; Clostridium difficile clinical isolate growth, OD600, 24 h; hits give low values; growth activity, negative = inhibition, % at 16 µg/mL (by protocol); 0.25% of 86,000 active;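 active = mean growth activity at or below -80% and every replicate also at or below -80%; inconclusive = mean at or below -80% but some replicate above -80%; inactive = mean growth activity above -80%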
T cruzi growth-2: blocks T. cruzi growth in NIH3T3 host cells | inhibition, % at 8.35 µM | 72% of 5,600 active | shares compounds with T cruzi growth-1 | T. cruzi beta-gal in NIH3T3, GalScreen luminescence, 90 h | AID 651739;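 active = mean replicate inhibition above about 95% and at least 55% of replicates individually reaching it, limit read from the data; inconclusive = only one of the two criteria is met; inactive = neither criterion is met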
T cruzi growth-3: inhibitors of T. cruzi proliferation. shares compounds with T cruzi growth-1. T. cruzi beta-gal in NIH3T3, GalScreen luminescence, 90 h. 21% of 5,600 active. inhibition, % at 2.09 µM;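 active = mean inhibition above about 95%, with at least 55% of replicates also reaching it, limit read from the data; inconclusive = meets just one of the two conditions; inactive = meets neither condition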
NIH3T3 tox: kills mouse NIH/3T3 fibroblasts; shares compounds with T cruzi growth-1; NIH/3T3 viability, CellTiter-Glo ATP luminescence, 90 h; cytotoxicity (signal decrease), % at 8.35 µM; 14% of 5,600 active; AID 651742;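 active = mean signal decrease across replicates above about 35% based on untreated-well scatter, with enough replicates individually passing, limit read from the data; inconclusive = no rule stated though some were filed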
3T3 cytotox 2: cytotoxicity in mouse NIH/3T3 fibroblasts; AID 651744; shares compounds with T cruzi growth-1; 56% of 5,600 active; inhibition, % at 24.9 µM; NIH/3T3 viability, CellTiter-Glo ATP luminescence, 90 h;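 active = mean loss of cell viability signal at or above a set limit, and enough replicates individually reaching it; inconclusive = meets only the mean limit or only the replicate share; inactive = meets neither condition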
Large screens that a line does not name were inactive (follow-up assays come after a bar, where shown).

COc1ccc(S(=O)(=O)Nc2ccc3c(c2)C(=O)N([C@@H](C)CO)C[C@H](C)[C@H](CN(C)C)OCCCC[C@@H](C)O3)cc1	none
O=C(Nc1ccc(Cl)cc1)N1C[C@H]2[C@@H](c3ccccc31)[C@@H](CO)N2CC1CCCC1	T cruzi growth-1 108 | T cruzi growth-2 99 | T cruzi growth-3 inactive | NIH3T3 tox inactive | 3T3 cytotox 2 50
CO[C@H]1CN(C)C(=O)c2ccc(NC(=O)C3CC3)cc2OC[C@H](C)N(CC2CC2)C[C@H]1C	none (no result: T cruzi growth-1, C diff growth)
COc1ccc2c3c([nH]c2c1)[C@H](CO)N(C(=O)C1CCC1)CC31CN(C(=O)c2ccccn2)C1	none (no result: T cruzi growth-1)
COc1ccc(-c2ccc([C@H]3[C@@H](CO)N4CCCCN(CC5CCOCC5)C[C@H]34)cc2)cc1	T cruzi growth-1 101 | T cruzi growth-2 inactive | T cruzi growth-3 inactive | NIH3T3 tox inactive | 3T3 cytotox 2 96
COc1ccc(NC(=O)Nc2ccc3c(c2)C(=O)N([C@@H](C)CO)C[C@H](C)[C@@H](CN(C)C)OCCCC[C@@H](C)O3)cc1	none
CCCC#Cc1ccc2c(c1)O[C@@H](CN(C)C(=O)NCCC)[C@@H](C)CN([C@H](C)CO)S2(=O)=O	none
CO[C@@H]1CN(C)C(=O)c2cc(NC(=O)c3ccccc3)ccc2OC[C@@H](C)N(C(C)=O)C[C@H]1C	none (no result: C diff growth)
COc1ccc2c3c(n(C)c2c1)[C@@H](CO)N(Cc1nccs1)CC31CCN(C(=O)CC2CC2)CC1	none (no result: T cruzi growth-1, C diff growth)
OC[C@H]1[C@@H](c2ccc(-c3ccc(F)cc3)cc2)[C@@H]2CN(Cc3ccncc3)CCCCN12	none
CCNC(=O)C[C@H]1CC[C@@H]2[C@@H](COc3ccc(NC(=O)c4ccccc4)cc3C(=O)N2C)O1	none
O=C(c1ccccc1)N1CC2(C1)[C@H](c1ccccc1)[C@@H](CO)N2CC1CC1	none (no result: T cruzi growth-1)
COc1ccc(NC(=O)N2CCCCN3[C@H](C2)[C@H](c2ccc(C4=CCCCC4)cc2)[C@@H]3CO)cc1	T cruzi growth-1 110 | T cruzi growth-2 114 | T cruzi growth-3 inactive | NIH3T3 tox inactive | 3T3 cytotox 2 94
C[C@@H]1CN([C@@H](C)CO)C(=O)c2c(c3ccccc3n2C)-c2ccccc2CO[C@H]1CN(C)Cc1cccnc1	none
C[C@H]1CN([C@@H](C)CO)C(=O)c2c(c3ccccc3n2C)-c2ccccc2CO[C@@H]1CN(C)S(=O)(=O)c1ccc([N+](=O)[O-])cc1	none (no result: T cruzi growth-1)
C[C@@H]1CCCCO[C@H](CN(C)C)[C@@H](C)CN([C@@H](C)CO)C(=O)c2cc(NC(=O)CCC(F)(F)F)ccc2O1	none
C[C@H]1CN([C@@H](C)CO)C(=O)c2cc(/C=C/c3ccccc3)cnc2O[C@@H]1CN(C)Cc1ccncc1	none
COc1ccccc1S(=O)(=O)N(C)C[C@@H]1Oc2ncc(-c3ccc(C)cc3)cc2C(=O)N([C@@H](C)CO)C[C@@H]1C	none
C[C@H]1CN([C@@H](C)CO)C(=O)c2cc(NS(C)(=O)=O)ccc2O[C@@H]1CN(C)S(=O)(=O)c1ccc(F)cc1	none
Cc1ccc(S(=O)(=O)N(C)C[C@@H]2Oc3ncc(C#Cc4ccc(C(F)(F)F)cc4)cc3C(=O)N([C@H](C)CO)C[C@@H]2C)cc1	T cruzi growth-1 inconclusive (no result: C diff growth) | T cruzi growth-2 inactive | T cruzi growth-3 112 | NIH3T3 tox inactive | 3T3 cytotox 2 39
COc1ccc(-c2ccc3c(c2)[C@H]2[C@H](CCN2S(=O)(=O)C2=NC(C)C=N2)[C@@H](CO)N3C)cc1 (stereo partly drawn)	T cruzi growth-1 101 | T cruzi growth-2 104 | T cruzi growth-3 106 | NIH3T3 tox inactive | 3T3 cytotox 2 inactive
C[C@@H]1CCCCO[C@@H](CN(C)C(=O)Nc2cccc3ccccc23)[C@H](C)CN([C@H](C)CO)C(=O)c2cc(NS(=O)(=O)c3ccc(Cl)cc3)ccc2O1	none
COc1ccc2c3c([nH]c2c1)[C@@H](CO)N(CC1CC1)CC31CN(Cc2cc(F)ccc2F)C1	none (no result: T cruzi growth-1)

Source: PubChem (Broad Institute)
